An excerpt weighted towards active compounds, which were near 4.6% of everything screened.
MARV entry inh – inhibitors of Marburg virus binding or cell entry; Potency, µM (doses to about 37.8 µM), without a hit: top-dose activity change, negative = inhibition, most hits filed as inhibitors; Marburg virus pseudotyped entry inhibition, cell reporter; 1.8% of 300,000 active; AID 540276; calls by dose curve; tested in HEK293 cells
HCV inh – inhibitors of hepatitis C virus infection | Huh7.5.1 HCVcc-Cre infection, luciferase reporter, 44 h | Potency, µM (doses to about 41.8 µM), for inactives: at the highest dose activity change, negative = inhibition, actives largely listed as inhibitors | 3.4% of 340,000 active; active = well fitted inhibition curve with a large enough effect; inconclusive = small, poorly fitted or top-dose-only effect, or another doubt; inactive = no such curve, though single readings can be large or run the other way
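HCVcc-Cre virus at an moi near 0.5 was added right after compound to cells cultured 4 h from seeding (1,000 cells/well). Luciferase activity was determined 44 h later, 15 min after substrate addition at RT.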
Vaccinia Venus – inhibitors of vaccinia virus (Venus reporter) | 0.46% of 330,000 active | Vaccinia virus Venus reporter expression, fluorescence | Potency, µM (titrated, usually from 36.5 µM), for inactives: top-dose activity change, negative = inhibition, most hits filed as inhibitors; calls by dose curve; tested in A549 cells; also: nearly all actives have a fitted effect of over 30% in size
LASV entry inh – blocks Lassa virus binding to or entry into cells; Lassa virus pseudotype entry inhibition, cell reporter; Potency, µM (top dose mostly 37.9 µM), inactives show top-dose activity change, negative = inhibition, hits mostly inhibitors; 1.2% of 300,000 active; calls by dose curve; tested in HEK293 cells; also: nearly all actives have a fitted effect of over 50% in size
VACV mCherry inh – inhibitors of vaccinia virus infection (mCherry reporter signal) | Vaccinia virus mCherry reporter infection, fluorescence | 0.63% of 310,000 active | AID 720579 | Potency, µM (titrated, usually from 36.5 µM), for inactives: at the highest dose activity change, negative = inhibition, most hits filed as inhibitors; calls by dose curve; tested in A549 cells; also: nearly all actives have a fitted effect of over 35% in size
The depositor's hits bear a star; i = inactive; u = inconclusive; x = no result shown; [ ] = dose if it differs, or a comment. % is scaled to controls: 0 for no effect and ±100 for the full control effect; potency is read from the fitted curve at half-maximal effect.

SMILES	MARV entry inh	HCV inh	Vaccinia Venus	LASV entry inh	VACV mCherry inh
Fc1ccc(CNc2ncnc3cc(Cl)ccc23)cc1	x	10µM*	x	x	x
Cc1nc2c(ccc3nc(NC(=O)Cc4cccc5ccccc45)sc32)s1	-3%	u	-17%	u	9%
C[C@@H]1CN([C@@H](C)CO)S(=O)(=O)c2ccc(C#CC3CCCCC3)cc2O[C@@H]1CN(C)Cc1cccnc1	x	x	10µM*	x	u
CN(C)c1ccc(C2C=C(c3ccc(Cl)cc3OC(F)F)Nc3ncnn32)cc1 (centres undefined)	u	10µM*	u	14µM*	x
COc1cc(OC)c(C(=O)Nc2cccnc2)cc1OC	2%	-15%	-12%	0%	i
Cc1cccn2c(=O)c3cc(C#N)c(=NC(=O)c4ccccc4)n(Cc4ccco4)c3nc12	u	4µM*	u	u	-20%
Cc1nnc(N/N=C/c2cc([N+](=O)[O-])c(N3CCC(C)CC3)cc2N2CCC(C)CC2)n1N	u	13µM*	x	-5%	x
CCOC(=O)Cc1ccc(NC(=O)n2ncc3cc(Cl)ccc32)cc1	28%[46.1 µM]	x	-17%	-8%[46.1 µM]	-20%
O=C(Nc1ccccc1Br)c1cnn2c1NC(=C1CC1)C=C2C(F)F	x	x	-21%	x	-5%
CCSc1nc(-c2ccccc2)nc(C(Cl)Cl)n1	x	u	10µM*	x	u
Cc1cccc(/C=C\c2nc3ccccc3c(=O)[nH]2)c1	u	-20%	-18%	u	u
Cc1nc2ccc(C(=O)OC(C)C(=O)c3c(C)[nH]c4ccccc34)cc2nc1C (centres undefined)	x	x	13%	x	-18%
COc1cc(/C=N/Nc2nc3ccccc3s2)cc([N+](=O)[O-])c1O	x	-1%	x	x	x
N#CN(CC(N)=O)c1nc(N2CCCCC2)nc(N2CCCCC2)n1	u	10µM*	-6%	4%	x
COc1ccc(C)cc1NC(=O)c1ccoc1C	15%	14µM*	-9%	11%	x
COc1cccc(-n2nnc3c(=O)n(Cc4ccc(C)cc4)cnc32)c1	u	5%	x	4.1µM*	x
Cc1ccccc1-c1nc2cc(NC(=O)COc3ccc(F)cc3)ccc2o1	7%[46.1 µM]	x	-8%	u	-9%
Cc1cc(NC(=O)Nc2cccc([N+](=O)[O-])c2)no1	x	-15%	x	x	x
O=C(CSc1nnc(-c2ccco2)n1Cc1ccco1)Nc1ccccc1	-7%	-27%	x	-9%	x
CCCCOc1ccc(CC(=O)N(C)OC)cc1	x	x	-14%	x	25%
COC(=O)c1sc2nc(N3CCCCC3)c3c(c2c1N)CCCC3	-29%	13µM*	u	u	-19%[1.46 µM]
COc1ccc2nc(C)cc(Nc3ccccc3O)c2c1	u	u	x	-2%	x
C=C1CCC[C@]2(C)C[C@H]3OC(=O)C(CNCCN(CC)CC)[C@H]3CC12 (some centres undefined)	u	u	3.2µM*	u	4µM*
Cc1cnc(-n2ncc(C(=O)NCc3cccnc3)c2C)nc1-c1ccc(F)cc1	x	x	-29%	x	u
CN(c1ccc(C(=O)NCCSCc2ccc(Cl)cc2)cc1)S(=O)(=O)c1ccccc1	0%	u	-12%	u	-9%
SMILES	MARV entry inh	HCV inh	Vaccinia Venus	LASV entry inh	VACV mCherry inh
COc1ccc(/C(O)=C2\C(=O)C(=O)N(CCN3CCOCC3)[C@H]2c2cccnc2)cc1OC	2%	x	x	x	x
COc1ccc(-c2nc(C)ncc2N=Nc2ccccc2)cc1	-15%	32µM*	-2%	2%	x
O=C(/C(=C/c1ccc(Cl)cc1)c1nc2ccccc2[nH]1)c1ccccc1	u	10µM*	u	4.1µM*	u
O=C1NCN(c2ccccc2)C12CCN(CCCC(c1ccc(F)cc1)c1ccc(F)cc1)CC2	2.1µM*	u	-12%	10µM*	-26%
CC(C)(C)c1nnc(N/N=C/c2ccccc2O)n(N)c1=O	u	u	u	u	2.8µM*
CCc1ccc(NC(=O)CSc2nc(NS(=O)(=O)c3ccccc3)cc(=O)[nH]2)cc1	3.2µM*	u	-3%	u	8.9µM*
Cc1nc2ncnn2c(N2CCCC(C(=O)Nc3ccc4c(c3)CCC4)C2)c1C (centres undefined)	u	10µM*	x	u	x
CCOC(=O)c1c(-c2ccccc2)oc2ccc(OC(C)C(=O)O)cc12 (centres undefined)	12%[46.1 µM]	11%	8%	30%[46.1 µM]	i
CCOc1ccc(NC(=O)Cn2c3ncccc3c(=O)n2-c2ccc(CC)cc2)cc1	x	x	-1%[7.34 µM]	-10%[46.1 µM]	-3%[7.34 µM]
O=C1CC(c2ccccc2)Cc2[nH]c(=O)c(-c3nc(-c4ccc(F)cc4)cs3)cc21 (centres undefined)	u	x	-23%	-23%[46.1 µM]	-25%
BrC(=C\c1ccccc1)/C=N/n1cnnc1	x	10µM*	u	x	u
COc1ccc(-n2cc(-c3ccccc3)c3c(=O)[nH]cnc32)cc1	u	1%	u	21µM*	u
CCCCc1ccc(NC(=O)c2cnccn2)cc1	7.9µM*	-7%	-9%	11µM*	u
COc1ccc([C@]23Cc4cc(OC)c(OC)cc4[C@H](O2)C2=C(CC4(CCCCC4)OC2=O)O3)cc1	2%[14.2 µM]	x	x	x	x
CCOc1ccc(CCN2C(=S)N([C@@H](Cc3ccccc3)CN3CCC[C@@H]3CN3C(=S)NC[C@@H]3Cc3ccc(O)cc3)C[C@@H]2CC(C)C)cc1	x	x	-26%	x	-15%
COc1ccc2c(c1)-c1nc(-n3ncc(C(=O)NC(C)(C)CO)c3C3CC3)ncc1CC2	x	x	-1%	x	-18%
COc1ccc(C(=O)Nc2ccc(C)c(S(=O)(=O)N3CCCCCC3)c2)cc1	u	32µM*	u	u	u
Cc1cccc2cc(CN(C(=O)c3ccc(-c4ccc(F)cc4)cc3)C3CC3)c(N3CCC(O)CC3)nc12	x	x	-20%	x	u
Cc1cc(N2CCCCC2)nc(NCc2ccccc2)n1	3.2µM*	u	u	u	u
CCCN(CC(=O)Nc1ccccc1OC)C(=O)c1cc(-c2ccccc2)nn1-c1ccccc1	x	11µM*	x	x	x
COc1ccc(COC(=O)N/N=C2\C[C@@H](O)[C@@H](O)[C@@H]3[C@@H]4C(=O)N(c5cccc(Oc6ccccc6)c5)C(=O)[C@@H]4CC[C@@H]23)cc1	9%[14.2 µM]	x	x	x	x
Cc1ccc2cccc(NC(=O)c3ccc(Br)o3)c2n1	-8%	10µM*	x	u	x
CCOc1ccccc1N(CC(=O)NCCSCc1ccco1)S(=O)(=O)c1ccccc1	u	13µM*	-18%	u	-8%
